Data published in paper PMC5540273 (PLoS ONE, 2017).

Experiments:
Details in all cases: concentration: 1 μM, replicates: in singlicate; n = 1
MEK1 = test system: T1, MEK1
T1 construct: gene MAP2K1

MEK2 = test system: T2, MEK2
T2 construct: gene MAP2K2

MEK3 = test system: T3, MEK3
T3 construct: gene MAP2K3

MEK4 = test system: T4, MEK4
T4 construct: gene MAP2K4

MEK5 = test system: T5, MEK5
T5 construct: gene MAP2K5

MEK6 = test system: T6, MEK6
T6 construct: gene MAP2K6

MELK = test system: MELK
MERTK = test system: MERTK
MET = test system: MET
MINK = test system: T7, MINK
T7 construct: gene MINK1

MKK7 = test system: MKK7
MKNK1 = test system: MKNK1
MKNK2 = test system: MKNK2
MLCK = test system: T8, MLCK
T8 construct: gene MYLK3

MLK1 = test system: T9, MLK1
T9 construct: gene MAP3K9

MLK2 = test system: MLK2
MLK3 = test system: MLK3
MRCKA = test system: MRCKA
MRCKB = test system: T10, MRCKB
T10 construct: gene CDC42BPB

MST1R = test system: MST1R
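Also: KINOMEscan kinase panel screen.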

Row | SMILES | %Inh (MEK1) | %Inh (MEK2) | %Inh (MEK3) | %Inh (MEK4) | %Inh (MEK5) | %Inh (MEK6) | %Inh (MELK) | %Inh (MERTK) | %Inh (MET) | %Inh (MINK) | %Inh (MKK7) | %Inh (MKNK1) | %Inh (MKNK2) | %Inh (MLCK) | %Inh (MLK1) | %Inh (MLK2) | %Inh (MLK3) | %Inh (MRCKA) | %Inh (MRCKB) | %Inh (MST1R)
1 | CCCCCc1nc2c(N)ncnc2n1CCCCC [SKF-97255] | 15% | 28% | 34% | 18% | 32% | 15% | 0% | 17% | 0% | 0% | 0% | 6% | 0% | 0% | 0% | 50% | 0% | 0% | 0% | 0%
2 | c1ccc(-c2cc(-c3c[nH]nc3-c3ccccn3)ccn2)cc1 [GW576604] | 0% | 0% | 0% | 16% | 41% | 0% | 1% | 0% | 13% | 71% | 0% | 5% | 0% | 9% | 6% | 0% | 0% | 4% | 0% | 34%
3 | CNc1ncnc2[nH]ncc12 [SKF-18355] | 13% | 40% | 31% | 18% | 55% | 10% | 0% | 0% | 0% | 18% | 0% | 0% | 0% | 1% | 1% | 0% | 2% | 0% | 0% | 0%
4 | Cc1c(Cn2c(C)nn3c(=O)cc(N4CCOC(C)C4)nc23)cccc1C(F)(F)F (centres unmarked) [GSK2344444] | 0% | 0% | 0% | 17% | 49% | 0% | 0% | 10% | 0% | 0% | 0% | 0% | 7% | 2% | 0% | 0% | 13% | 0% | 0% | 28%
5 | O=c1cc(N2CCOCC2)nc2n(Cc3cccc(C(F)(F)F)c3)ccn12 [GSK2297543] | 0% | 0% | 0% | 31% | 0% | 0% | 4% | 0% | 0% | 0% | 0% | 0% | 0% | 0% | 0% | 14% | 19% | 0% | 0% | 12%
6 | COc1cc2c(cc1OC[C@@H](O)CO)ncc1c3ccc(C#N)cc3[nH]c21 | 45% | 42% | 0% | 0% | 99.9% | 0% | 31% | 0% | 0% | 91.9% | 0% | 97.1% | 99.4% | 94.5% | 3% | 0% | 0% | 0% | 0% | 9%
7 | Cc1c2ccc(N(C)c3ccnc(Nc4cccc(S(N)(=O)=O)c4)n3)cc2nn1Cc1ccccc1.Cl.Cl [GW787226] | 12% | 34% | 29% | 75% | 98.4% | 23% | 16% | 70% | 60% | 54% | 15% | 0% | 0% | 0% | 0% | 50% | 26% | 0% | 0% | 0%
8 | O=C(NCCNc1ccnc(Nc2ccc(F)cc2)n1)c1cc2ccccc2s1 [GSK1379874] | 0% | 0% | 41% | 29% | 22% | 0% | 0% | 0% | 0% | 7% | 0% | 2% | 0% | 0% | 6% | 0% | 17% | 13% | 0% | 30%
9 | Fc1ccc(-c2ncn(CCCN3CCOCC3)c2-c2ccccn2)cc1 [SB-211742] | 6% | 31% | 0% | 0% | 0% | 0% | 18% | 0% | 13% | 0% | 0% | 0% | 0% | 0% | 0% | 27% | 0% | 0% | 0% | 0%
10 | COc1ccc(S(=O)(=O)NC2CCN(c3cc(C)nc(Nc4cccc(C#N)c4)n3)CC2)cc1.O=C(O)C(F)(F)F [GSK1653539] | 0% | 0% | 0% | 0% | 1% | 0% | 0% | 0% | 0% | 0% | 0% | 0% | 20% | 0% | 0% | 0% | 27% | 0% | 0% | 48%
11 | COc1ccc(COc2cc(-n3cnc4ccccc43)sc2C(N)=O)cc1 [GSK1024304] | 0% | 0% | 0% | 14% | 32% | 0% | 0% | 1% | 0% | 24% | 0% | 13% | 1% | 0% | 0% | 0% | 4% | 0% | 0% | 25%
12 | CSc1ccc(-c2cc3ncnc(SCC(=O)O)c3s2)cc1 | 0% | 0% | 2% | 0% | 1% | 0% | 10% | 0% | 3% | 8% | 0% | 0% | 0% | 3% | 0% | 24% | 0% | 8% | 34% | 36%
13 | Cn1ccc2ncnc(Oc3ccc(NC(=O)Nc4ccncc4)c(Cl)c3)c21 | 40% | 32% | 0% | 0% | 4% | 0% | 0% | 0% | 0% | 0% | 0% | 0% | 0% | 0% | 0% | 5% | 0% | 0% | 0% | 17%
14 | Nc1nccc(-c2c(-c3ccc(F)cc3)ncn2C2CCN(CC(F)(F)F)CC2)n1 [SB-236560] | 0% | 0% | 30% | 0% | 10% | 0% | 0% | 9% | 0% | 43% | 30% | 34% | 35% | 0% | 0% | 0% | 2% | 0% | 14% | 17%
15 | O=c1cc(N2CCOCC2)nc2n(Cc3cccc4ccccc34)ccn12 [GSK2333389] | 0% | 0% | 0% | 3% | 18% | 0% | 0% | 23% | 0% | 0% | 0% | 0% | 3% | 0% | 0% | 2% | 0% | 0% | 0% | 12%
16 | O=C1NC(=O)C(N2CCc3ccccc32)=C1c1cccc(Cl)c1 [SB-408010] | 0% | 0% | 0% | 0% | 0% | 0% | 0% | 0% | 0% | 0% | 0% | 18% | 46% | 0% | 0% | 0% | 0% | 0% | 15% | 5%
17 | COc1cc2c(cc1OCCN1CCN(C)CC1)ncc1c3ccc(C#N)cc3[nH]c21 | 34% | 80% | 9% | 0% | 99.9% | 11% | 51% | 0% | 0% | 93% | 0% | 99.4% | 99.7% | 98.8% | 0% | 0% | 20% | 10% | 0% | 7%
18 | CC(C)(C)n1cnc2c(N)ncnc21 [SKF-97359] | 0% | 0% | 39% | 0% | 8% | 0% | 0% | 0% | 0% | 0% | 21% | 54% | 0% | 0% | 0% | 0% | 0% | 0% | 0% | 0%
19 | Cn1cc(-c2ccc3c(c2)CCN3C(=O)Cc2ccccc2Cl)c2c(N)ncnc21 [GSK2608885] | 70% | 90.6% | 3% | 17% | 99.7% | 47% | 0% | 93.2% | 88% | 8% | 0% | 7% | 0% | 22% | 32% | 0% | 45% | 84% | 92.2% | 100%
